# Data reported in PubChem BioAssay AID624296 (National Center for Advancing Translational Sciences (NCATS), 2012).
# “And” between values parts separate entries of the source, which are not always exact repeats. Equal entries are not always repeated. About 9,900 (2.8%) of roughly 350,000 compounds were called active. Inconclusive results (about 15%) are left out. Calls come from the whole dose curve; as a rule, active = well fitted activation curve with a large enough effect; inconclusive = small, poorly fitted or top-dose-only effect; inactive = no such curve, though single readings can be large or run the other way. Shown is part of a subset that was picked to be rich in actives. The source holds several records for some structures; these can differ, active in one and inactive in another.
# Experiment: A quantitative high throughput screen for small molecules that induce DNA re-replication in MCF 10a normal breast cells. For activity, positive = re-replication: % of control where 0% means no effect. Note: nearly all actives have a fitted effect of over 50% in size.
# Settings: MCF 10A DNA re-replication, Hoechst nuclear intensity, 48 h; series mostly up to 46.1 µM; activity, positive = re-replication: at the top concentration
# Potency is the fitted concentration of half-maximal effect.
Compound,"activity, positive = re-replication",Potency
Cc1ccc(C(C)C)cc1OCC(=O)Nc1ccccc1N1CCCC1,–,20.6 µM (active)
COc1ccc(C(C(O)C(=O)c2c[nH]c3ccccc23)N2CCN(c3ccccc3)CC2)cc1 (configuration not stated),20.1% (inactive),–
COc1ccc(N(C(=O)c2snc(C(N)=O)c2N)C(C(=O)NC2CCCC2)c2ccc(C)o2)c(OC)c1 (configuration not stated),–,20.6 µM (active)
CCC(C)NC(=O)c1ccc(NC(=O)CC2SC(N3CCCCC3)=NC2=O)cc1 (configuration not stated),-1.6% (inactive),–
NS(=O)(=O)c1ccc(CNC(=S)NC(=O)c2ccco2)cc1,-22.5% (inactive),–
Cc1ccccc1-n1c(C)cc(/C=N/NC(=O)c2ccc(CN3CCOCC3)cc2)c1C,4.86% (inactive),–
CC(C)(C)OC(=O)C[C@@H]1C/C=C\C[C@@H](CC(=O)N[C@@H](CO)Cc2ccccc2)C(=O)N2CCC[C@H]2COC1=O,3.69% (inactive),–
O=C(CC1SC(N2CCOCC2)=NC1=O)Nc1ccccc1F (configuration not stated),-0.0362% (inactive),–
Cc1ccccc1-c1ccc(Nc2ccc(C(=O)N3CCOCC3)cc2)nn1,-1.59% (inactive),–
O=C(O[C@H]1[C@H](Cc2ccccc2)NS(=O)(=O)[C@H]2C[C@@H]3C=C[C@]12O3)c1ccc([N+](=O)[O-])cc1,0.151% (inactive),–
CCOc1ccc(-c2cc(C(=O)N/N=C/c3ccc(O)cc3)c3ccccc3n2)cc1,–,2.06 µM (active)
COc1cc(/C=N/NC(=O)c2cc(-c3ccccc3C)nc3ccccc23)cc(OC)c1O,-1.21% (inactive),–
COc1ccc(CNC(=O)[C@H](Cc2c[nH]c3ccccc23)NC(C)=O)cc1OC,-1.5% (inactive),–
CSc1ccc(/C=N/NC(=O)c2cccc(Cl)c2)cc1,-1.93% (inactive),–
CC(=O)n1cc([C@@H]2C=C(C(=O)N3CCN(Cc4ccc5c(c4)OCO5)CC3)O[C@H](OCc3ccc(CO)cc3)C2)c2ccccc21,–,13 µM (active)
O=C(CC(Cc1ccccc1)C(=O)O)NCCc1ccc2c(c1)OCO2 (configuration not stated),2.45% (inactive),–
CN(c1ccccc1)S(=O)(=O)c1ccc(Cl)c(C(=O)OCC(=O)NCc2ccco2)c1,1.68% (inactive),–
Cc1ccc(S(=O)(=O)N2CCN(C(=O)COC(=O)/C=C/c3cccc(Cl)c3)CC2)c(C)c1,2.86% (inactive),–
CCN(C[C@H]1N[C@@](CC)(C(=O)OC)[C@H]2C(=O)N(C)C(=O)[C@@H]12)C(=O)Nc1ccc(F)cc1,2.36% (inactive),–
CN1C(=O)[C@H]2[C@@H](/C=C/c3ccccc3)N3C(=O)CN(Cc4ccc(-c5ccccc5)cc4)C(=O)[C@@]3(C)[C@H]2C1=O,9.52% (inactive),–
CCOC(=O)N1CCN(CCC(=O)Nc2cc(OC)ccc2OC)CC1,1.69% (inactive),–
Cc1ccc(S(=O)(=O)N2CCCCC2)cc1NC(=O)CCNC(=O)c1ccccc1,0.791% (inactive),–
COc1ccc2c(c1)C(=O)CC(c1ccccc1)O2 (configuration not stated),15.4% (inactive),–
COc1cc(-c2c(-c3ccc4c(c3)OCO4)noc2C)ccc1F,–,20.6 µM (active)
NNC(=O)c1oc2nc(-c3ccccc3)cc(-c3ccco3)c2c1N,–,20.6 µM (active)
COc1ccccc1C(=O)OCC(=O)Nc1cccc(S(=O)(=O)NC2=NCCCCC2)c1,–,18.4 µM (active)

Compound,"activity, positive = re-replication",Potency
CNS(=O)(=O)c1ccc(C(=O)NCC(=O)NCCc2ccc3c(c2)OCCO3)cc1,0.564% (inactive),–
FC(F)(F)c1ccc(-c2cccc3c2C2CC3CCN2Cc2ccccc2)cc1 (configuration not stated),2.26% (inactive),–
O=C(COC(=O)c1ccc(F)cc1)NCC1COc2ccccc2O1 (configuration not stated),-12.8% (inactive),–
Cc1ccc(NC(=O)N2CCC(c3nc4c(nnn4Cc4c(F)cccc4Cl)c(=O)[nH]3)CC2)cc1,-3.7% (inactive),–
Cc1ccc2c(CN3CCN(S(=O)(=O)c4ccccc4C(F)(F)F)CC3)cc(=O)oc2c1,0.766% (inactive),–
Cc1cc(NC(=O)COc2ccccc2C#N)no1,-3.52% (inactive),–
COC(=O)Cc1cc(=O)oc2c(C)c(O)ccc12,-7.36% (inactive),–
CCC1(C)Cc2c(sc3nc(SC)[nH]c(=O)c23)CO1 (configuration not stated),-1.6% (inactive),–
Fc1ccc2cnc(-c3ccccc3)cc2c1,-6.69% (inactive),–
COc1ccc(NC(=O)/C(C#N)=C\c2cc(OC)c(OCc3ccc(C(=O)O)cc3)cc2Br)cc1,–,16.4 µM (active)
O=C(CNCCC1=CCCCC1)Nc1ccccc1N1CCCCCC1,–,20.6 µM (active)
CCn1c(=N)c(S(=O)(=O)c2ccc(F)cc2)cc2c(=O)n3ccccc3nc21,–,13 µM (active)
COC(=O)c1ccccc1NC(=O)CSc1nc2c(c(=O)[nH]1)CCC2,-2.45% (inactive),–
CC1CN(Cc2ccccc2)C(=S)NC1=O (configuration not stated),5.48% (inactive),–
CCc1cccc(NC(=O)COC(=O)c2cc(=O)c3ccccc3o2)c1,-1.43% (inactive),–
C/C(=C\C(=O)c1cccnc1)Nc1ccc(C)c(C)c1,6.19% (inactive),–
O=C(Cc1cccc2ccccc12)Nc1ccc2oc(-c3ccccc3)nc2c1,15.5% (inactive),–
CCOC(=O)C1(Cc2cccc(OC)c2)CCN(C(C)CC(C)(C)O)CC1 (configuration not stated),0.346% (inactive),–
COc1ccc(/C=N/Nc2nc3ccccc3c(=O)[nH]2)cc1,0.203% (inactive),–
COC1=CC(=O)OC(C)(c2ccccc2)C1 (configuration not stated),-7.01% (inactive),–
O=C(COC(=O)c1cccnc1Cl)NC12CC3CC(CC(C3)C1)C2,9.09% (inactive),–
Cc1ccc(C(=O)NNC(=O)CSc2nnc3ccccn23)cc1,5.99% (inactive),–
O=Cc1c(Nc2ccccc2Cl)nc2ccccn2c1=O,12.2% (inactive),–
O=C(COC(=O)COc1cccc(F)c1)NCC1CCCCC1,4.24% (inactive),–
CCOc1cc(/C=C/C(=O)OCC(=O)NCCN2C(=O)CSC2=O)ccc1OCC(C)C,-2.28% (inactive),–
CCOc1ccc(N2C(=O)CSC2=NC#N)cc1,0.981% (inactive),–

Compound,"activity, positive = re-replication",Potency
CC(=O)Nc1cc(C(=O)O)ccc1S(=O)(=O)c1ccc(Cl)cc1,-4.11% (inactive),–
CC(C)Cc1nnc(N)s1,-4.14% (inactive),–
O=C(O)C1=C[C@H](c2cccs2)C[C@H](OCCCCO)O1,-0.726% (inactive),–
Cc1ccc(C(=O)NCCNC(=O)c2cnccn2)cc1,-3.55% (inactive),–
C=CCO/N=C(\C)c1c(O)c(C)c(-c2ccccc2)n(-c2ccccc2)c1=O,19.9% (inactive),–
O=C(OCC(=O)N1CCCCCC1)c1cnc(Cl)c(Cl)c1,7.44% (inactive),–
CCCCC(=O)N/N=C(\C)CC(=O)Nc1cc(Cl)ccc1OC,-0.526% (inactive),–
O=C(Cn1cnc2c(OCc3ccccc3)ncnc21)NCCCn1ccnc1,-1.32% (inactive),–
CCCC(CNC(=O)COC(=O)C1=NNC(=O)CC1)c1ccc(Cl)cc1Cl (configuration not stated),-31% (inactive),–
COc1ccc(/C=C/C(=O)N2CCCC2)cc1OC,-0.699% (inactive),–
O=C(CC1NCCNC1=O)Nc1ccc(Oc2ccccc2)cc1 (configuration not stated),-9.06% (inactive),–
CC(C)Cn1c(SCC(=O)Nc2ccc(Cl)cc2F)nc(O)cc1=O,4.29% (inactive),–
C[C@H]1COC(=O)[C@H](CC(=O)OC(C)(C)C)C/C=C\C[C@@H](CC(=O)N[C@H](CO)Cc2ccccc2)C(=O)N1,-2.57% (inactive),–
CCOC(=O)c1sc(NC(=O)COc2ncnc3ccccc23)c(C(=O)OCC)c1C,25.7% (inactive),–
CCOc1ccc(C(=O)NC2CCN(C(=O)Nc3ccccc3OC)CC2)cc1,0.507% (inactive),–
CCN(CC)S(=O)(=O)c1ccc(CNC(=O)CN2C(=O)NC3(CCc4ccccc43)C2=O)cc1 (configuration not stated),5.09% (inactive),–
Cc1nc(SCC(=O)NC2CCCCC2C)c(C#N)c(C)c1C (configuration not stated),0.386% (inactive),–
Cc1occc1-c1nnc(SCC(=O)NC2(C#N)CCCC2)n1C,2.22% (inactive),–
CC(C)CCSc1ncnc2c1oc1nc3c(cc12)COC(C)(C)C3,–,5.8 µM (active)
CCn1nnc2cc(C(=O)Nc3ccc(C(=O)OC(C)C)cc3)ccc21,12.4% (inactive),–
N#Cc1cccc(NC(=O)COC(=O)c2ccccc2C(=O)c2ccc(Cl)c([N+](=O)[O-])c2)c1,–,2.91 µM (active)
CC(C)=CCc1c(O)c(CC=C(C)C)c2occ(-c3ccc(O)cc3)c(=O)c2c1O,–,9.2 µM (active)
CC(=O)c1ccc(OCCCC(=O)Nc2ccc(C)c(S(=O)(=O)N3CCOCC3)c2)cc1,6.11% (inactive),–
COc1ccc(OC)c(S(=O)(=O)Nc2c(C)nn(C)c2C)c1,2.29% (inactive),–
COc1ccc(NC(=O)/C(N=Nc2cccc(S(=O)(=O)Nc3ccc(SC(F)F)cc3)c2)=C(\C)O)cc1,3.02% (inactive),–
COc1cccc(NC(=O)CN(C)C(=O)/C=C/c2cc(OC)ccc2OC)c1,0.159% (inactive),–

Compound,"activity, positive = re-replication",Potency
CC(=C/c1ccccc1)/C=N/NC(=O)c1cc(C)oc1C,10.6% (inactive),–
Nc1nc(-c2sc3nc4c(cc3c2N)CCCC4)nc(N2CCOCC2)n1,–,6.51 µM (active)
COc1ccccc1C1=CC(=O)C[C@H](c2ccc(F)cc2)C1,-0.998% (inactive),–
COc1cccc(N2CCN(CC(=O)Nc3ccnn3C3CCCC3)CC2)c1,8.58% (inactive),–
CCCn1nc(NS(=O)(=O)c2ccc(F)cc2)c2cc3ccccc3nc21,-1.72% (inactive),–
O=C(NN=Cc1ccc(N2CCOCC2)cc1)c1cc2ccccc2cc1O,13.2% (inactive),–
COC(=O)Cc1csc(/N=C/c2c(O)n(-c3cccc(C(F)(F)F)c3)c(=O)c3ccccc23)n1,–,inactive and 3.26 µM (active)
Cc1ccc(NC(=O)[C@H](Cc2ccccc2)NC(=O)C2CCNCC2)cc1,-3.39% (inactive),–
N/C(=N\OC(=O)c1ccc2c(c1)OCO2)c1ccc(Br)cc1,0.704% (inactive),–
O=C1C=C(c2cc(C(F)(F)F)cc(C(F)(F)F)c2)C[C@@H](c2ccc3c(c2)OCO3)C1,-4.9% (inactive),–
CCCN(CC(=O)Nc1ccccc1C)C(=O)c1ccc(OCC(=O)N2CCOCC2)c(OCC)c1,0.566% (inactive),–
O=c1c2ccccc2[nH]c(=S)n1CCN1CCC(=C(c2ccc(F)cc2)c2ccc(F)cc2)CC1,–,18.4 µM (active)
COc1ccc(-c2csc3nc(-c4ccccc4F)oc(=O)c23)cc1OC,–,8.2 µM (active)
CCOC(=O)[C@@H]1[C@H]2COc3ccc(Br)cc3[C@H]2N2C(=O)N(c3ccc(C)cc3)C(=O)[C@@]12C,0.91% (inactive),–
CCOC(=O)c1cc(C#N)c(N2CCCCC2)nc1-c1ccccc1,–,13 µM (active)
Cc1ccc(S(=O)(=O)n2oc(=O)c(C3CCCCC3)c2N)cc1,-4.25% (inactive),–
Nc1ccc2c(c1)C(O)c1ccc(Cl)cc1-2 (configuration not stated),7.09% (inactive),–
CCCSc1nc(NCc2ccco2)c2c3c(sc2n1)COC(C)(CC)C3 (configuration not stated),–,23.1 µM (active)
Cc1ccc(-c2csc(C(C#N)=C(O)CN3CCN(C(=O)c4ccco4)CC3)n2)cc1,11.7% (inactive),–
Cc1ccc(S(=O)(=O)N(C)c2ccc(OCC(=O)OCc3ccc(C#N)cc3)cc2)cc1,-2.84% (inactive),–
COc1ccc(OC)c(Cc2cnc3nc(N)nc(N)c3c2C)c1,15.9% (inactive),–
N#Cc1nc(COc2ccc(-c3ccccc3)cc2)oc1NCc1cccnc1,–,7.94 µM (active)
Cc1cc(N/N=C\c2ccc(Br)cc2)nc(-n2nc(C)cc2C)n1,–,18.4 µM (active)
C[C@@H]1ON(C)[C@H]2C[C@H]3c4cc(N5CCN(C)CC5)ccc4CCN3C(=O)[C@@H]12,16.1% (inactive),–
